# Assay results: PubChem BioAssay (Tox21)
# Several values for one entry are separate records, joined by “and”; a condition that tells them apart may be missing. Identical values can stand only once. Values without a mark were called inactive. Inconclusive results are not listed. Where a call stands in place of a potency, no number is given. Activity calls are given as the source filed them. Unless noted, the call rests on the fitted dose curve; in most records, active means well fitted cell-killing curve with a large enough effect in the repeat runs; inconclusive means weak or mixed curves, or effect the other way; inactive means flat fitted curve, though single readings scatter.
# Biological target: Thyrotropin-releasing hormone receptor (Homo sapiens) (UniProt P34981)
# Sequence (P34981 whole entry, looked up): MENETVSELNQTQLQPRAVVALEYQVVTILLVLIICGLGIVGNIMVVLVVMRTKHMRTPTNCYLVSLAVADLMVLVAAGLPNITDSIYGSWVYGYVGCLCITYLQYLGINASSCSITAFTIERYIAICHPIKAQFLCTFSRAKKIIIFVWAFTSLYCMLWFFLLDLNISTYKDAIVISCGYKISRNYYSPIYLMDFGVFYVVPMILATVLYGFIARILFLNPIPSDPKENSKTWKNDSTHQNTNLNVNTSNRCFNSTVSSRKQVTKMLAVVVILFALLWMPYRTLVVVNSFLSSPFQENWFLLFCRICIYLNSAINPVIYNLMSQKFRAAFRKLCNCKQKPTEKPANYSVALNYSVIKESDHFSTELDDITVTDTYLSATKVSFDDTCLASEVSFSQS
# Test: qHTS assay to identify small molecule agonists of the thyrotropin-releasing hormone receptor (TRHR) signaling pathway (AID 1346891; calls by dose curve;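 on activation: HEK293 cells expressing TRHR with calcium dye readout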)
# Details: TRHR-HEK293 calcium fluorescence, agonist mode; series mostly up to 57.6 µM; activation: at the top concentration
# In short: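 Kinetic fluorescence (3 min, 1 s intervals) reported intracellular calcium after compound transfer onto TRHR-Hek293 cells pre-loaded with dye for 2 h at 37 °C.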
# Potency means the concentration at half of the fitted maximal effect.
SMILES,Potency,activation [%]
Cc1cccc(C)c1,inactive,–
CNNCc1ccc(C(=O)NC(C)C)cc1,inactive,–
CCCCCCCC(=O)OCC(COC(=O)CCCCCCC)OC(=O)CCCCCCC,inactive,–
C=CCc1ccc(O)c(OC)c1,inactive,–
CN(C)C(=O)Nc1ccc(Cl)c(Cl)c1,inactive,–
CN(N=O)C(=O)N[C@@H]1[C@@H](O)[C@H](O)[C@@H](CO)O[C@@H]1O,inactive,–
CCCCCCc1ccc(O)cc1O,inactive,–
CCCCOC(=O)c1ccc(O)cc1,inactive,–
NC(CO)(CO)CO,inactive,–
CN(C)CCOC(c1ccccc1)c1ccccc1,inactive,–
C/C=C/C=C/C(=O)O,inactive,–
COc1cccc(O)c1O,–,-0.0068
Cc1cc(=O)oc2cc(O)ccc12,inactive,–
O=c1[nH]cc(F)c(=O)[nH]1,inactive,–
O=S1(=O)OC(c2ccc(O)cc2)(c2ccc(O)cc2)c2ccccc21,inactive,–
NC1CCCCC1,inactive,–
Nc1ccc2c(c1)CN1C(=O)c3ccccc3C1=N2,8.27 µM (active),–
O=C1NS(=O)(=O)c2ccccc21,inactive,–
NS(=O)(=O)c1cc2c(cc1Cl)NCNS2(=O)=O,inactive,–
O=CC(=O)c1ccccc1,–,0.0312
Cc1c(C(=O)O)c(O)cc2c1C(=O)c1c(O)c([C@@H]3O[C@H](CO)[C@@H](O)[C@H](O)[C@H]3O)c(O)c(O)c1C2=O,inactive,–
OC[C@H]1O[C@H](O[C@]2(CCl)O[C@H](CCl)[C@@H](O)[C@@H]2O)[C@H](O)[C@@H](O)[C@H]1Cl,inactive,–
CCOc1ccc(NC(C)=O)cc1,inactive,–
COc1ccc(C(Cl)=C(c2ccc(OC)cc2)c2ccc(OC)cc2)cc1,inactive,–
CC(C)NCC(O)c1ccc(O)c(O)c1 (configuration not stated),inactive,–

# System: not listed separately
# Test: Human pregnane X receptor (PXR) small molecule agonists, qHTS cell viability counter screen (AID 1346977); further: nearly all actives have a fitted effect of over 50% in size
# Details: PXR-Luc HepG2 viability, CellTiter-Fluor, 24 h; series mostly up to 92.4 µM; activity change, negative = cytotoxicity: at the top concentration
# In short: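 HepG2 cells stably carrying the PXR-Luc reporter are cultured with 5% charcoal-stripped FBS and treated with compounds for 24hr. CellTiter-Fluor is added at 23hr and fluorescence is read after 1hr.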
SMILES,Potency,"activity change, negative = cytotoxicity"
Cc1cccc(C)c1,inactive,–
CNNCc1ccc(C(=O)NC(C)C)cc1,inactive,–
CCCCCCCC(=O)OCC(COC(=O)CCCCCCC)OC(=O)CCCCCCC,inactive,–
CC1(C)S[C@@H]2[C@H](NC(=O)[C@H](N)c3ccccc3)C(=O)N2[C@H]1C(=O)O,inactive,–
C=CCc1ccc(O)c(OC)c1,inactive,–
CN(C)C(=O)Nc1ccc(Cl)c(Cl)c1,inactive,–
CN(N=O)C(=O)N[C@@H]1[C@@H](O)[C@H](O)[C@@H](CO)O[C@@H]1O,inactive,–
CCCCCCc1ccc(O)cc1O,–,-9.4% [at 42.5 µM]
CCCCOC(=O)c1ccc(O)cc1,inactive,–
NC(CO)(CO)CO,inactive,–
CN(C)CCOC(c1ccccc1)c1ccccc1,–,-18.3% [at 42.5 µM]
C/C=C/C=C/C(=O)O,inactive,–
Cc1cc(=O)oc2cc(O)ccc12,inactive,–
O=c1[nH]cnc2c1ncn2[C@H]1CC[C@@H](CO)O1,inactive,–
O=c1[nH]cc(F)c(=O)[nH]1,inactive,–
O=S1(=O)OC(c2ccc(O)cc2)(c2ccc(O)cc2)c2ccccc21,24.3 µM (active) and 30.6 µM (active) and 9.44 µM (active),–
NC1CCCCC1,inactive,–
O=C1NS(=O)(=O)c2ccccc21,inactive,–
NS(=O)(=O)c1cc2c(cc1Cl)NCNS2(=O)=O,inactive,–
O=CC(=O)c1ccccc1,–,-14.4%
C1CCC(C(CC2CCCCN2)C2CCCCC2)CC1 (configuration not stated),26.6 µM (active),–
Cc1c(C(=O)O)c(O)cc2c1C(=O)c1c(O)c([C@@H]3O[C@H](CO)[C@@H](O)[C@H](O)[C@H]3O)c(O)c(O)c1C2=O,11.2 µM (active) and 13.7 µM (active) and 23.7 µM (active),–
O=C1c2c(O)cccc2Cc2cccc(O)c21,inactive,–
OC[C@H]1O[C@H](O[C@]2(CCl)O[C@H](CCl)[C@@H](O)[C@@H]2O)[C@H](O)[C@@H](O)[C@H]1Cl,inactive,–
CCOc1ccc(NC(C)=O)cc1,inactive,–
COc1ccc(C(Cl)=C(c2ccc(OC)cc2)c2ccc(OC)cc2)cc1,inactive,–
CC(C)NCC(O)c1ccc(O)c(O)c1 (configuration not stated),–,-16.1% [at 42.5 µM]
